Mot1-301 SUMO: SUMOylation pathway inhibition by Mot1-301 growth rescue; S. cerevisiae Mot1-301 growth rescue, ATP luminescence, 38.5C; percent above DMSO median, 100 means doubled; growth rescue, % at 18.8 µM; 1% of 320,000 active;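 active means every valid replicate shows activation above 250% relative to neutral control wells; inactive means the rest, any valid replicate at or below 250%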
NLRP3 yeast inh: NALP3 inhibition in yeast; Yeast reconstituted NLRP3/ASC/caspase-1, beta-gal luminescence, 24 h; inhibition, % at 10 µM; 0.39% of 330,000 active; AID 2825;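 active means inhibition of 50% or more; inactive means inhibition below 50%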
PolyA inh: inhibitors of polyadenylation in S. cerevisiae | 0.02% of 300,000 active | activity score, % at 12 µM | S. cerevisiae SKY197-pL101 polyadenylation reporter, beta-gal luminescence; efflux-impaired pdr1/pdr3 knockout yeast; score 100 = 6 SD above DMSO;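 active means lowest replicate activity score at least 50, where 100 means six control SD above control mean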;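 further: yeast exposed to compound for 9 h at 30 °C; higher score means more reporter readthrough which indicates perturbed polyadenylation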
NALP1 yeast inh: NALP1 inhibition | S. cerevisiae NALP1/ASC/caspase-1 growth, X-gal OD620, 72 h | 0.61% of 280,000 active | inhibition, % at 10 µM | AID 2071; in the data active means inhibition mostly above about 24%, no sharp cut-off; inactive means mostly below about 32%
Hits are given with their value; i = inactive; ? = inconclusive; nt = no result given. A selection: hits, their analogues and other compounds. The true share with any hit is near 1.8%.

SMILES	Mot1-301 SUMO	NLRP3 yeast inh	PolyA inh	NALP1 yeast inh
COc1ccc(OC)c(NC(=O)c2ccc(S(=O)(=O)N3CCOCC3)cc2)c1	i	i	i	i
CC1CC(C)CN(C2CCN(Cc3cccnc3)CC2)C1 (stereo unspecified)	i	i	i	i
Cc1ccc(OCC(=O)O)c(-n2nc3ccccc3n2)c1	340	i	i	i
COc1ccc(CNC(=O)C(=O)NCc2cccnc2)cc1	i	i	i	28
O=S(=O)(c1ccc(Cl)cc1)N1CCN(C2CCN(Cc3ccccc3)CC2)CC1	nt	i	i	i
c1coc(CNc2ncnc3[nH]ncc23)c1	i	i	i	i
O=C(Oc1ccccc1)N(c1ccccc1)c1ccccc1	i	i	i	i
COC(=O)CCC(=O)OC1(C)C(=O)C=C2C=C(C3CC3)N(C3CCCCC3)C=C2C1=O (stereo unspecified)	i	i	i	nt
O=Nc1c(-c2ccccc2)cc2ccccn12	i	i	i	38
Cc1ccc(S(=O)(=O)Oc2ccccc2/C=N/N=C(N)N)cc1	i	i	i	i
CCC(C)(C)C1CCC(NC(=O)N2CCN(c3ccccc3O)CC2)CC1 (stereo unspecified)	i	i	i	i
Cc1ccc(CN2CCN(/N=C/c3cc(Br)cc(Br)c3O)CC2)cc1	i	i	i	i
O=C(Nc1ccccn1)c1ccc2c(c1)OCO2	i	i	i	i
O=C(O)COc1ccc(-c2nnn(Cc3ccccc3F)n2)cc1	i	i	i	i
CN(C)c1ccc(NS(=O)(=O)c2ccc(Cl)cc2)cc1	i	i	i	i
CC1=C(C)CC2C(=O)N(Cc3ccccc3)C(=O)C2C1 (stereo unspecified)	i	i	i	i
COC(=O)c1ccc(NC(=O)Cc2ccc(C)cc2)cc1	i	i	i	35
COc1ccccc1/C=C/C=N/NC(=O)c1cc(-c2ccc(C)o2)[nH]n1	308	i	i	i
Cc1cc(NC(=O)CSc2nc3ccsc3c(=O)n2CCCC(=O)NCCc2ccccc2)no1	771	i	i	i
Cn1cnnc1SCc1cccc(Br)c1	264	i	i	i
CSCC[C@@H](C(=O)Nc1ccc2c(c1)OCCO2)N1Cc2ccccc2C1=O	i	i	i	i
COc1cc(CNC(C)(C)CO)cc(Br)c1OCc1ccc(Cl)cc1Cl	i	i	i	58
CC[C@H]1OC(=O)[C@H](C)[C@@H](O[C@H]2C[C@@](C)(OC)[C@@H](O)[C@H](C)O2)[C@H](C)[C@@H](O[C@@H]2O[C@H](C)C[C@H](N(C)C)[C@H]2O)[C@](C)(O)C[C@@H](C)C(=O)[C@H](C)[C@@H](O)[C@]1(C)O	i	nt	i	i
CCN1c2cccc3cccc(c23)S1(=O)=O	i	i	i	i
CN(C)CCCN(C(=O)c1ccc2c(c1)CCCC2)c1nc2ccc(Cl)cc2s1	i	i	i	82
SMILES	Mot1-301 SUMO	NLRP3 yeast inh	PolyA inh	NALP1 yeast inh
O=c1sc(Nc2ccccc2)nc2ccsc12	i	i	i	70
CCOC(=O)c1sc(-c2ccc(C(F)(F)F)cc2)nc1O	i	i	i	32
COc1ccccc1NC(=S)N(Cc1ccco1)Cc1cc2cc(C)c(C)cc2[nH]c1=O	i	i	i	i
Cn1nc(C(C)(C)C)c([N+](=O)[O-])c1C(=O)N1CCCCCC1	444	i	i	i
Cc1ccc(S(=O)(=O)NCCSc2nnnn2C)cc1	i	i	i	i
COCCN1Cc2cccc(C(=O)Nc3ccc(-c4nc5ccccc5[nH]4)cc3)c2C1=O	689	i	i	i
COc1cc(CNCCO)cc(Cl)c1OCc1ccc(Cl)cc1Cl	i	i	i	38
O=c1/c(=C\c2cc([N+](=O)[O-])cc([N+](=O)[O-])c2O)sc2nc3ccccc3n12	i	i	nt	i
Cc1ccc(O)c(C2=NNC(O)(C(F)(F)F)C2)c1 (stereo unspecified)	340.4	i	i	i
CCOc1ccc(S(=O)(=O)Nc2ccc(C(=O)N/N=C(\C)c3ccc(-n4ccnc4)cc3)cc2)cc1	i	i	i	35
Cc1ccc2c(C)c(C(=O)N(C)C(C)c3ccon3)oc2c1C (stereo unspecified)	i	i	i	i
COc1ccc(C(CNC(=O)Cc2c(F)cccc2Cl)N2CCCCC2)cc1 (stereo unspecified)	i	i	i	23
Cc1noc(/C=C/c2ccccn2)c1[N+](=O)[O-]	i	i	i	41
Cc1ccc(NC(=O)C2(C)Cc3ccccc3C(=O)O2)cc1 (stereo unspecified)	i	i	i	i
C=C(C)CNC(=S)N/N=C1\CCCCc2ccccc21	311	i	i	i
O=C(c1cc([N+](=O)[O-])ccc1N1CCOCC1)N1CCN(c2ccccc2)CC1	i	i	i	i
Cc1ccc(NC(=O)Cn2cccc2)cc1C	i	i	i	i
CN(c1ccc(C(=O)NC2CC2)cc1)S(=O)(=O)c1ccccc1	i	i	i	i
COc1cccc(-n2c(Cc3cc(=O)[nH]c(=O)[nH]3)nnc2SC(C)C)c1	i	i	?	i
CC(=O)Nc1ccccc1C(=O)C(=O)Nc1cccc(C(=O)NCC2CCCO2)c1 (stereo unspecified)	i	i	i	i
COc1ccc(C(=O)OCC(=O)Nc2cc(S(=O)(=O)N3CCOCC3)ccc2N2CCCC2)cc1	i	i	i	i
CCOC(=O)c1sc(=S)n(-c2ccc(C)cc2)c1SC	i	i	i	i
CC(=O)O/N=C/c1c(N2CCOCC2)n(C)c2ccccc12	i	i	i	29
Cc1ccc(-c2n[nH]c(=S)n2C)cc1Cl	i	i	i	i
COCCNC(=S)N(c1ccccc1)C(C)C	i	i	i	40
SMILES	Mot1-301 SUMO	NLRP3 yeast inh	PolyA inh	NALP1 yeast inh
O=C(NCc1ccccn1)C(=O)NCc1ccccn1	295	i	i	i
O=C(Nc1cccc(C(F)(F)F)c1)Oc1ccc(Cl)c2cccnc12	i	nt	i	48
Cc1cccc(NC(=O)c2ccc(COc3ccccc3)o2)n1	i	i	i	i
CN(C)CCN(C(=O)c1ccc2c(c1)CCCC2)c1nc2c(F)cccc2s1	i	i	i	42
Cn1ncc(S(=O)(=O)Cc2ccccc2)c(Cl)c1=O	i	i	i	108
O=C(Nc1ccon1)c1ccc(Br)o1	i	i	i	i
COc1ccccc1CC(=O)N1CCN(S(=O)(=O)c2ccccc2F)CC1	i	i	nt	nt
CCCn1nnnc1SCC(=O)NCc1ccccc1	i	i	i	i
CCOC(=O)c1[nH]c2ccc(F)cc2c1NC(=O)C(C)N1CCc2cc(OC)c(OC)cc2C1 (stereo unspecified)	i	i	i	31
c1ccc(OCCCc2nc(-c3ccccn3)no2)cc1	i	i	i	i
